The values below come from PubChem BioAssay AID463212 (Sanford-Burnham Center for Chemical Genomics, 2010).

Each structure is given as a SMILES string. The whole screen tested about 330,000 compounds, of which about 4,400 (1.3%) were called active.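 How the source made its calls: active means growth inhibition of the mutant yeast at or above 50%; inactive means the rest.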 What follows is part of a selection rich in actives, with near analogues and random picks from the rest.

The assay in a line: growth inhibitors of tim23-1 mutant yeast, primary screen, luminescence, uHTS (AID 463212).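 Further: temperature-sensitive mutant grown at 25 °C; plate controls were DMSO-treated mutant yeast for no effect and medium wells lacking yeast for full effect.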 The settings on record: S. cerevisiae tim23-1 growth, BacTiter-Glo luminescence, 24 h; at 20 µM; stronger effect = higher value.
For the compound `O=C(NCC(O)c1ccc([N+](=O)[O-])cc1)C1CCCCC1` (stereo not given), the inhibition (commonly the relative decrease from the control value, in per cent) is -0.943% (inactive). In the case of `COc1ccc(NC(C)=O)cc1NC(=O)CN1CCN(C2c3ccccc3-c3ccccc32)CC1` it was 26.8% (inactive); in that of `O=Cc1cn(-c2ccccc2)nc1-c1ccccn1`, 58.8% (active); in that of `Oc1cccc(/C=N/Nc2ccc(Cl)nn2)c1O`, 24.4% (inactive).

With `Cc1ccsc1C(=O)NNC(=O)COc1ccc(Br)cc1`, the inhibition is -6.92% (inactive).

For `Cc1ccc(C(C[N+](=O)[O-])c2c(C)cc3ccccn23)cc1` (stereo not given), the inhibition is 48.5% (inactive). In the case of `O=c1ccc2cc(S(=O)(=O)Nc3ccccc3F)ccc2o1` it was 17.6% (inactive); in that of `COc1cc(/C=N/NC(=O)CCc2n[nH]c(=O)[nH]c2=O)ccc1O`, 5.73% (inactive). Regarding `O=C(NC1(C(F)(F)F)NC(=O)N(C2CCCCC2)C1=O)c1ccco1` (stereo not given), the inhibition is 14.4% (inactive). In the case of `O=C(NC(=S)Nc1cccc2c(O)cccc12)c1cccc(Br)c1` it was 68.6% (active). In the case of `Cc1cc(C(C)(C)C)cc(C)c1N` it was 9.69% (inactive); in that of `Cc1ccc(S(=O)(=O)NC2CCCCCC2)cc1`, 51.4% (active); in that of `CCc1cc(=O)oc2c(C)c(OCC(=O)N3CC[C@@]4(O)CCCC[C@H]4C3)ccc12`, 2.55% (inactive). To `CSc1ccc(S(=O)(=O)NC2CCCCC2)cc1` belongs 31.1% (inactive); to `COc1ccc(N2CCN(C(=O)/C(C#N)=C/c3ccccc3)CC2)cc1`, 40.6% (inactive). For `O=C(/C=C/c1c(F)cccc1Cl)Nc1nn[nH]n1`, the inhibition is 9.19% (inactive).

Consider `CCCCOc1ccc(C(=O)NCC(=O)OCC(=O)c2c(N)n(C)c(=O)n(C)c2=O)cc1`, for which the inhibition is 7.23% (inactive). To `Cc1c(S(=O)(=O)NCc2ccccc2)c(=O)n(C)c(=O)n1C` belongs 4.82% (inactive); to `O=C(N/N=C/C=C/c1ccco1)c1cccs1`, 59.4% (active). For `O=C1NC(Cc2ccc(O)cc2)c2nc3ccc(Cl)cc3c(=O)n2-c2ccccc21` (stereo not given), the inhibition is 15% (inactive). `Cc1cccc(Oc2c([N+](=O)[O-])c(=O)n(C)c3ccccc23)c1`: the inhibition was 56% (active). In the case of `COc1ccc(C(c2nnnn2C2CCCCC2)N2CCN(c3ccccc3F)CC2)cc1` (stereo not given) it was 14.3% (inactive); in that of `O=C(COc1ccc(Cl)cc1Cl)N/N=C/c1ccccn1`, 39% (inactive). To `COc1ccc(Nc2nc(N)nc(CSC(=S)N3CCC(C)CC3)n2)cc1` belongs 50% (inactive); to `CSCCC(NC(=O)COc1ccccc1)C(=O)N(C)CC(=O)Nc1ccc(C)cc1` (stereo not given), 8.43% (inactive); to `CCOC(=O)N1CCN(C(=O)c2cn(C)c3ccc(S(=O)(=O)N(CC)CC)cc3c2=O)CC1`, 2.29% (inactive). In the case of `CN(C)NC(=O)c1csnc1-c1c(Cl)cccc1Cl` it was -15.4% (inactive); in that of `O=C1C=C(c2cccc(Cl)c2O)C[C@@H](c2ccc(F)cc2)C1`, 63.4% (active). In the case of `O=[N+]([O-])c1ccccc1S(=O)(=O)Nc1cccc2cccnc12`, the inhibition was 57.4% (active). `Cc1c(S(=O)(=O)NC(C)c2ccccc2)c(=O)n(C)c(=O)n1C` (stereo not given): the inhibition was 0.038% (inactive). Regarding `O=C(CC1CCCCC1)NCc1ccccc1`, the inhibition is 14.8% (inactive).

For the compound `CCN1C(=O)/C(=C2\SC(N3CCCCC3)=NC2=O)c2ccccc21`, the inhibition is 54.8% (active). To `COc1ccc(/C=N/Nc2ccccc2C(=O)O)cc1` belongs 17% (inactive); to `COc1ccc(C(=O)O)cc1S(=O)(=O)NCc1cccnc1`, -0.937% (inactive); to `O=C(COc1ccccc1F)Nc1nc(-c2ccccn2)cs1`, 28.7% (inactive). For the compound `Cc1cc(Nc2ccccc2)n(C(=O)c2ccc(N)cc2)n1`, the inhibition is 57.6% (active). `CN(CC(=O)Nc1ccc(F)cc1)C(=O)c1ccc(-c2ccc(Cl)cc2)o1`: the inhibition is 36.9% (inactive). To `Fc1ccccc1-c1cc2cc3c(cc2cn1)OCO3` belongs 54.8% (active).

With `CCCc1[nH]nc2c1C(c1ccc(Br)s1)C(C#N)=C(N)O2` (stereo not given), the inhibition is 86.6% (active). In the case of `CN(C)/C=C(/C(=O)c1ccccc1Cl)S(C)(=O)=O` it was 8.01% (inactive); in that of `Cc1ccc(C(=O)NC23CC4CC(CC(C4)C2)C3)c(Cl)c1`, 20.2% (inactive).

In the case of `O=C(CCCNS(=O)(=O)c1cccc2nsnc12)NCCN1CCN(c2ccccc2F)CC1`, the inhibition was 1.63% (inactive).

Take `CCc1ccc(S(=O)(=O)NCC(O)COc2ccc(OC)cc2)cc1` (stereo not given): the inhibition was 13.2% (inactive).

For the compound `O=C(Cc1c(F)cccc1Cl)Nc1ncc([N+](=O)[O-])s1`, the inhibition is 55.4% (active). To `Cc1cc(C)cc(NC(=O)C2CCCN2S(=O)(=O)c2cccc3cccnc23)c1` (stereo not given) belongs 47.9% (inactive); to `CCN(CC)CC(=O)Nc1sc2c(c1C(=O)c1ccccc1C)CCC2`, 32.5% (inactive). With `O=S(=O)(NCCCc1ccccc1)c1ccc(Br)cc1`, the inhibition is 33.6% (inactive).

With `CCCCNC(=O)CCn1c(=O)c2ccccc2n(Cc2cc(C)ccc2C)c1=O`, the inhibition was -7.13% (inactive). On to `O=C1COc2ccc(S(=O)(=O)NCCc3ccc(Cl)cc3)cc2N1`, for which the inhibition was 8.79% (inactive). To `Cc1cccc(-[n+]2c(-c3cccc(Br)c3)[nH]c3nc4ccccc4nc32)c1` belongs 22.7% (inactive); to `CCCCC(NC(=O)c1cccc(Br)c1)C(=O)O` (stereo not given), 4.77% (inactive); to `CC(=O)Oc1ccc(N(C(C)=O)S(=O)(=O)c2ccc3ccccc3c2)cc1Br`, 59.3% (active).

As to `Cc1cc(C)nc(SCc2ccccc2C#N)n1`, the inhibition is 8% (inactive). In the case of `Cc1ccsc1C1C(C#N)=C(N)OC2=C1C(=O)CC(C)(C)C2` (stereo not given) it was 15.8% (inactive). Regarding `CC(C)(C)C(=O)/C(C#N)=C/c1ccc(O)cc1`, the inhibition is 24% (inactive). As for `Cc1cccc(N2CCN(C(=O)c3cc4c(=O)[nH]c5ccccc5c4n3C)CC2)c1C`, the inhibition was 13% (inactive). For `COc1cc(N2C(=O)CSC2=S)cc(OC)c1OC`, the inhibition is 23.9% (inactive). For the compound `C(=N\Nc1ccc2ccccc2n1)/c1ccc2c(c1)OCO2`, the inhibition was 18.7% (inactive).

`COc1cc(/C=C2\SC(=O)NC2=O)ccc1OCc1ccc(Cl)nc1`: the inhibition was -2.95% (inactive).

Take `CCCCCCCN=C(C)c1ccccc1O`: the inhibition was 5.76% (inactive).
